Compound activity as filed in PubChem.
An excerpt weighted towards active compounds, which were near 3.1% of everything screened.
Tau fibril ThT: blocks human tau fibril formation measured by thioflavin T. P10636. recombinant tau K18 P301L, heparin-induced fibrillization, ThT fluorescence. Potency, µM (series often up to 57.4 µM), actives largely listed as inhibitors. 2.1% of 270,000 active. AID 1460; note: nearly all actives have a fitted effect of over 55% in size
Target sequence (P10636 561-689 P618L limits assumed): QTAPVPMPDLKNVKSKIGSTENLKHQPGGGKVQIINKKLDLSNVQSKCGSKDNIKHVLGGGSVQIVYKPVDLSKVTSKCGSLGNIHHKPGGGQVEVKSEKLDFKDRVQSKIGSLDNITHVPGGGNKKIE
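Heparin-induced fibrillization of the P301L-mutant K18 repeat-domain fragment of human tau was followed by ThT binding in quantitative high-throughput format.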
Tau fluor cs: counter-screen for tau fibril formation inhibitors; tau K18 P301L (four-repeat tau fragment) Alexa594 fluorescence, heparin fibrillization; Potency, µM (highest dose often 57.7 µM); 0.93% of 280,000 active; AID 1463; note: nearly all actives have a fitted effect of over 55% in size
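Human K18 P301L tau (15 uM unlabeled plus 0.24 uM Alexa 594-labeled, final) in 100 mM sodium acetate pH 7 was mixed with compound and 20 uM heparin and incubated 6 hr at 37 C.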
TRb SRC2 PPI: inhibitors of human thyroid hormone receptor beta-SRC2 interaction; 0.065% of 280,000 active; P10828; AID 1469; Potency, µM (top dose mostly 106 µM), actives largely listed as inhibitors; TRbeta-SRC2 peptide binding, fluorescence polarization; receptor liganded with 1 µM T3; note: nearly all actives have a fitted effect of over 50% in size
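Compounds were added to 0.6 uM TRb ligand-binding domain and 20 nM Texas Red-labeled SRC2 peptide in Tris buffer containing 1 uM T3, incubated 5 hr at ambient temperature, then read by fluorescence polarization.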
TR SRC2 fluor cs: counter-screen for TRb-SRC2 inhibitors: fluorescence interference | TRb/SRC2 Texas Red total fluorescence interference | Potency, µM (highest dose often 106 µM) | 0.29% of 280,000 active | AID 1479; active = well fitted curve in either direction with a large enough effect; inconclusive = small, poorly fitted or top-dose-only effect
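Human TRβ ligand-binding domain (0.6 uM) and Texas Red SRC2 peptide (20 nM) in Tris buffer with 1 uM T3 and 5% DMSO were incubated with pinned compound for 5 hr at ambient temperature. Total fluorescence was computed as S + 2P (555/632 nm).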
RGS12 GoLoco inh: inhibitors of human Gai1-RGS12 GoLoco interaction (red fluorophore); Gai1:RGS12 GoLoco peptide FP, rhodamine, 10 min; Potency, µM (doses to about 61.6 µM), hits mostly inhibitors; 0.44% of 230,000 active; AID 880; active = well fitted inhibition curve with a large enough effect, not every such curve was filed as active; inactive = no such curve, though single readings can be large or run the other way; note: nearly all actives have a fitted effect of over 30% in size
Target sequence (P63096 whole entry, looked up): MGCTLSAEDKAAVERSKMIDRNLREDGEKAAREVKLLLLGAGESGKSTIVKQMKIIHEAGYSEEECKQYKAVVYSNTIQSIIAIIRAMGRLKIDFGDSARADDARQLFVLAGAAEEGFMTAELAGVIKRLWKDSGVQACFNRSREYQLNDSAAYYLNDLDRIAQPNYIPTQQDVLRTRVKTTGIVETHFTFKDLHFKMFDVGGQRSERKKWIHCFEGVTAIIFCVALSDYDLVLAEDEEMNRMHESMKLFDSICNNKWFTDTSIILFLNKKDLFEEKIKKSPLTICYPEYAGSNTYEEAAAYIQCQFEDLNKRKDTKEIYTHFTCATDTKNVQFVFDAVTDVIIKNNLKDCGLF
Tau fibril FP: blocks human tau fibril formation measured by polarization; 0.39% of 280,000 active; K18 P301L tau heparin fibrillization, Alexa594 FP, 6 h; Potency, µM (highest dose often 57.7 µM), most hits filed as inhibitors; AID 1468; note: nearly all actives have a fitted effect of over 55% in size
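FP of Alexa 594-tau after heparin (20 uM) induction. Substrate: human K18 P301L, 15 uM unlabeled, 0.24 uM labeled. Buffer 100 mM sodium acetate pH 7. 6 hr, 37 C.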
A number is an active result; n = inactive; u = inconclusive; x = no result given; [ ] = another dose, or the depositor's remark. Unless noted, calls come from the whole dose curve; as a rule, active = well fitted curve in the direction sought with a large enough effect; inconclusive = small, poorly fitted or top-dose-only effect, or another doubt; inactive = no such curve, though single readings can be large; an effect the other way counts as inactive or inconclusive.

SMILES	Tau fibril ThT	Tau fluor cs	TRb SRC2 PPI	TR SRC2 fluor cs	RGS12 GoLoco inh	Tau fibril FP
Cc1nc(-c2cccc(NC(=O)Cc3ccccc3)c2)cs1	n	n	n	n	n	n
Cn1c(=O)c2cc(C(=O)NC3CCCCCC3)sc2c2ccccc21	n	n	n	n	x	u
CCn1c(/C=C2\C(=O)Nc3ccccc32)nc2ccccc2c1=O	n	n	n	n	n	n
Cc1[nH]n(-c2ccc(Br)cc2)c(=O)c1C=Nc1ccc(S(=O)(=O)Nc2nccs2)cc1	16µM	u	n	n	n	n
COc1cccc(-c2nc(SCC(=O)NCc3ccccc3)c3c(=O)n(C)c(=O)n(C)c3n2)c1	n	n	n	n	x	n
COC(=O)c1[nH]c2ccc(Br)cc2c1NC(=O)CN1CCCc2ccccc21	u	5µM[quencher]	n	n	n	n
Cc1cccc(OCC(=O)NNc2c3ccccc3nc3ccccc23)c1	u	14.1µM[quencher]	n	n	n	n
CC(C)C(C(=O)O)N1C(=O)/C(=C/C=C/c2ccco2)SC1=S (centres undefined)	12.6µM	u	n	u	n	25.1µM
CCOC(=O)c1ccc2c(c1)[n+](CC)c(C)n2-c1ccccc1	n	n	n	n	n	n
Cc1cccc(NC(=O)c2ccc(N3CCOCC3)c([N+](=O)[O-])c2)n1	u	n	n	n	n	n
Cc1ccc(/C([O-])=C(/C(=S)NCc2ccco2)[n+]2ccccc2)cc1	u	n	n	n	n	n
Cc1ccc(C(=O)NCCNc2ccc(Cl)cc2[N+](=O)[O-])o1	16µM	n	n	n	n	n
Cc1cccc(NC(=O)c2nc[nH]c2C(=O)N[C@@H](C)C(=O)OCc2ccccc2)c1	n	u	n	n	n	14.1µM
Nc1c(C(=O)Nc2ccc(Br)cc2)sc2nc(-c3ccco3)ccc12	5µM	u	n	u	n	n
O=C(NCCc1ccc(Cl)cc1)c1cc(-c2ccccc2)n[nH]1	n	n	n	n	x	u
COc1ccc(OC)c(NC(=O)CCCN2C(=S)NC(C)(C)CC2C)c1 (centres undefined)	n	n	n	n	n	n
CCN(c1ccc(OC)cc1)S(=O)(=O)c1ccc2[nH]c3c(c2c1)CCCCC3	n	10µM[quencher]	n	n	x	n
Cc1c(Cl)cccc1NS(=O)(=O)c1ccc2[nH]cc(C(=O)NC3CCCC3)c(=O)c2c1	n	u	n	n	x	14µM
O=C(Nc1ccc(S(=O)(=O)N(Cc2ccccc2)c2ccccc2)cc1)c1ccccc1F	n	n	n	n	x	u
CCCc1ccc(C2Sc3ccccc3NC3=C2C(=O)c2ccccc23)cc1 (centres undefined)	u	3.2µM[quencher]	n	n	x	u
CC(=O)Nc1ccc(Nc2c3c4c(cccc4n(C)c2=O)C(=O)c2ccccc2-3)cc1	u	n	n	n	14.1µM	u
Cc1ccc(C=C2C(=O)c3ccccc3C2=O)o1	8.91µM	n	n	n	n	u
Cc1cc(/C=C2/SC(=O)NC2=O)c(C)n1-c1ccc(N2CCOCC2)cc1	n	n	n	n	n	n
COc1ccc2[nH]cc(CCNc3cc(-c4ccc5c(c4)OCO5)ncn3)c2c1	x	x	x	x	n	x
CCOc1ccccc1C(=O)Nc1ccc2nc3c(c(Nc4ccc(OC)c(OC)c4)c2c1)CCCC3	10µM	u	n	n	x	n
SMILES	Tau fibril ThT	Tau fluor cs	TRb SRC2 PPI	TR SRC2 fluor cs	RGS12 GoLoco inh	Tau fibril FP
COC(CNC(=O)c1cccnc1)OC	n	n	n	n	n	n
O=[N+]([O-])c1ccc(Oc2ccc(S(=O)(=O)Nc3ccccc3)cc2)cc1	n	u	n	n	n	n
COCc1cc(=O)n2[nH]c(-c3ccsc3-n3c(C)ccc3C)cc2n1	22.4µM	u	n	n	n	u
Nc1nn(-c2ccccc2)c(N)c1N=Nc1ccccc1	5µM	n	n	n	n	n
COc1ccc(Nc2ncc(C(=O)Nc3cccc(Cl)c3)c3ccccc23)cc1	u	8.91µM[quencher]	n	n	x	n
CCC1(C)Cc2c(C#N)c(N)sc(=S)c2CO1 (centres undefined)	25µM	n	u	n	n	u
C/C(=N\NC(=O)c1ccc(N/N=C(\C)c2ccc(O)cc2)cc1)c1ccc(O)cc1	3.16µM	15.8µM[quencher]	n	n	n	u
N#Cc1ccc(OCC(=O)Nc2cc(S(=O)(=O)N3CCOCC3)ccc2N2CCOCC2)cc1	n	n	n	n	n	n
Cc1cc(/C=C2\C(=N)N3N=C(S(C)(=O)=O)SC3=NC2=O)c(C)n1Cc1ccccc1	n	n	n	n	n	n
COc1ccc2[nH]cc(CCN=C(NC(=O)c3ccccc3C)Nc3nc(C)cc(C)n3)c2c1	n	u	n	n	x	n
CN(C)c1ccc(-c2ccc3ncnc(NCc4ccccc4)c3c2)cc1	u	10µM[quencher]	n	n	n	u
CCCCOC(=O)c1ccc(NC(=O)c2c(OC)cccc2OC)cc1	n	n	n	n	n	n
COc1ccc(-n2c(C)cc(/C=C3\SC(=S)NC3=O)c2C)cc1	u	n	n	n	n	n
O=c1c2ccccc2nc2ccccn12	n	n	n	n	n	n
Clc1ccc(CSc2ncccn2)cc1	n	n	n	n	n	n
CC(C)(C)OC(=O)N1CCC(c2c(C(=O)N3CCN(C4CCCCC4)CC3)cnn2-c2cccc(Cl)c2)CC1	n	n	n	n	x	n
O=S(=O)(NCCc1nnc2ccc(SCc3ccc(C(F)(F)F)cc3)nn12)c1ccccc1	n	n	n	n	x	n
O=C1c2ccccc2C(=O)C1c1nccc2ccccc12	1.4µM	n	n	n	n	n
CCCNc1nc2c(c(=O)n(C)c(=O)n2C)n1CC(O)COc1ccccc1 (centres undefined)	n	n	n	n	x	n
CCn1c(C)[n+](CCCS(=O)(=O)[O-])c2cc(Cl)c(Cl)cc21	n	n	n	n	4µM	n
COc1ccc(Cn2nc3n(c2=O)-c2ccccc2OC3)cc1	n	n	n	n	x	n
Cc1ccc2nc(-c3ccccc3O)c(Nc3ccc4c(c3)OCCO4)n2c1	u	7.1µM[quencher]	n	n	n	n
CCOc1ccc(NC(=O)N2CCN(c3nnc(C)c4c(C)n(-c5ccccc5)nc34)CC2)cc1	n	n	n	0.0005µM[quencher]	x	n
COc1cc(O)c(C(=O)/C=C/c2ccccc2)c(O)c1	n[11.5 µM]	n[11.6 µM]	n[11.2 µM]	n[11.2 µM]	x	n[11.6 µM]
COc1ccc(S(=O)(=O)NCCC(=O)NCc2ccccc2)cc1	n	7.9µM[quencher]	n	n	x	u
Cc1ccc(C(=O)Nc2ccccc2)cc1S(=O)(=O)Nc1ccc(Br)cc1	n	u	n	n	x	16µM
Cc1ccc(SCN2CCCCC2)cc1 (tested in a mixture with another compound)	x	x	x	x	n[14.2 µM]	x
N#Cc1c(N)sc(=S)c2c1CCCC2	14µM	u	n	n	n	n
